Screening results as filed in PubChem.
An excerpt weighted towards active compounds, which were near 2.4% of everything screened.
POLK inh: DNA polymerase kappa (human) inhibition | Q9UBT6 | purified Pol kappa, fluorescent DNA synthesis assay, 10 min | Potency, µM (series often up to 107 µM), hits mostly inhibitors | 400,000 compounds, 0.53% hits | AID 588579
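10 nM Pol kappa was preincubated with compounds for 15 min at room temperature. Reaction started with 50 nM (final) substrate. Fluorescence read kinetically at 0 and 10 min.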
POLB inh: DNA polymerase beta (human) inhibition; Pol beta primer extension/strand displacement, fluorescence kinetic; Potency, µM (top dose mostly 114 µM), most hits filed as inhibitors; 340,000 compounds, 1.3% hits; AID 485314
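Human Pol beta at 10 nM; strand-displacement substrate 50 nM final. Compound exposure 15 min at room temperature before start, reaction 10 min at room temperature.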
POLH inh: inhibitors of human DNA polymerase eta. 390,000 compounds, 1.2% hits. recombinant Pol eta, fluorescent DNA replication assay. Q9Y253. Potency, µM (titrated, usually from 114 µM), most hits filed as inhibitors
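Pol eta (10 nM) was preincubated with compounds for 15 min at room temperature, after which fluorescent replication substrate (50 nM final) was added to start the reaction. Fluorescence was read kinetically at 0 and 10 min.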
WRN inhibitor: WRN helicase (human) inhibition; Potency, µM (highest dose often 114 µM), actives largely listed as inhibitors; WRN helicase unwinding, fluorescent forked duplex, kinetic; Q14191; 360,000 compounds, 0.46% hits; also: nearly all actives have a fitted effect of over 55% in size
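Kinetic red-fluorescence monitoring (525/598 nm) tracks WRN helicase activity after 100 nM fluorophore-quencher forked duplex and 2 mM ATP are added to 20 nM enzyme pretreated 15 min at room temperature with compound.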
POLI inh: blocks human DNA polymerase iota activity; Potency, µM (doses to about 115 µM), usual class: inhibitors; Q9UNA4; Pol iota fluorescent replication assay, 10 min; 390,000 compounds, 1% hits; AID 588590
Target sequence (Q9UNA4 whole entry, looked up): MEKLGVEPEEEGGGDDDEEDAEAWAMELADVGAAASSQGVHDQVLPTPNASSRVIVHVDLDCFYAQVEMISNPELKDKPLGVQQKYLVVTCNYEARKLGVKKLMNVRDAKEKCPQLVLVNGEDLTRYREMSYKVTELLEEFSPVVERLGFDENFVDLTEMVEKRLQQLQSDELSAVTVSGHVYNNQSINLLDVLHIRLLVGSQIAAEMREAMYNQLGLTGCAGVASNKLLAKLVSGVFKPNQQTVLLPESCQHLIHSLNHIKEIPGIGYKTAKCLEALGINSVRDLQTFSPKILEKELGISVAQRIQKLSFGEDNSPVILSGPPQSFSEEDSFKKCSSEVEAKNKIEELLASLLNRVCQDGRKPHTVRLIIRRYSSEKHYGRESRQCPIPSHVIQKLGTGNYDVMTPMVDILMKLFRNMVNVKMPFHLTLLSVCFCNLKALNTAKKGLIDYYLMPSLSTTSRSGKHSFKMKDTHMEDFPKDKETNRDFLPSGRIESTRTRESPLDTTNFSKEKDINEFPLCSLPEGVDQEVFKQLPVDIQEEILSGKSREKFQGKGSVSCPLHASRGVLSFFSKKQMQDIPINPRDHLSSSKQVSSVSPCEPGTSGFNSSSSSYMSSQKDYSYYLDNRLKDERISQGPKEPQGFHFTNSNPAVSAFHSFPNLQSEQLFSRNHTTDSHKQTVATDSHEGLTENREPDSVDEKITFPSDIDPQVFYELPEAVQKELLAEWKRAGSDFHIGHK
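Fluorescent replication assay read twice, at 0 min and 10 min after adding 50 nM (final) substrate. Enzyme (10 nM) and compounds were first incubated 15 min at room temperature; enzyme-free buffer wells were negative controls.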
FEN1 inh: human FEN1 inhibition; P39748; Recombinant FEN1 flap cleavage, fluorescence, 15 min; Potency, µM (highest dose often 114 µM), most hits filed as inhibitors; 390,000 compounds, 0.35% hits; also: nearly all actives have a fitted effect of over 65% in size
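Steps: FEN1 (10 nM) dispensed; compound added by pin tool; 15 min at room temperature; substrate added to 50 nM final; reads at 0 min and 15 min; data normalized and fitted (four-parameter Hill).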
Large screens that a line does not name were inactive. Calls follow the shape of the dose curve; as a rule, active = well fitted curve in the direction sought with a large enough effect; inconclusive = small, poorly fitted or top-dose-only effect, or another doubt; inactive = no such curve, though single readings can be large; an effect the other way counts as inactive or inconclusive.

O=C(CSC1=NC(=O)C(c2ccccc2)C(=O)N1)Nc1ccccc1Cl (stereo not given)	none
CC(C)Oc1ccc(CNC(=O)C(C)n2ccc3cc(S(=O)(=O)N4CCCCCC4)ccc32)cc1 (stereo not given)	none (no result: WRN inhibitor)
CC(=O)c1c(C)[nH]c(C(=O)COc2cc(C)cc(C)c2)c1C	none
N#CCSc1ncnc2sc3c(c12)CCC3	POLK inh inconclusive, POLB inh inconclusive, POLH inh 89µM, POLI inh inconclusive
COc1ccccc1-c1nnc(C2CCN(S(=O)(=O)c3ccc(CC(C)C)cc3)CC2)o1	none (no result: WRN inhibitor)
Cc1ccc(N2CC(C(=O)OCC(=O)Nc3ccc(Cl)cc3)CC2=O)cc1 (stereo not given)	POLI inh 79µM (no result: POLB inh)
O=C(Nc1ccc2oc(-c3cccnc3)nc2c1)c1ccc2c(c1)OCCO2	POLK inh inconclusive, POLB inh 14.1µM, POLH inh inconclusive, WRN inhibitor inconclusive, POLI inh inconclusive, FEN1 inh inconclusive
O=C(NCCc1c[nH]c2ccccc12)OCCSS(=O)(=O)O	POLI inh 25.1µM
CO/N=C(\C(=O)N[C@@H]1C(=O)N2C(C(=O)O)=C(COC(N)=O)CS[C@H]12)c1ccco1	POLK inh inconclusive, POLB inh inconclusive, POLH inh 2.5µM, POLI inh 40µM
N[C@H](C(=O)O)C1[C@H](C(=O)O)[C@H]1C(=O)O (stereo not given in full)	none (no result: POLB inh, POLH inh, WRN inhibitor, POLI inh, FEN1 inh)
CCOC(=O)C1=C(C)NC(C)=C(C(=O)OCC)C1c1ccc(C)o1	none
COc1cc(/C=C/C(=O)OC[C@H]2O[C@H](OC3(CO)OC(CO)C(O)C3O)[C@H](O)[C@@H](O)[C@@H]2O)ccc1O (stereo not given in full)	none (no result: POLB inh)
COc1ccc(N2Cc3cccc(C(=O)NC(C)CCc4ccco4)c3C2=O)cc1 (stereo not given)	POLK inh inconclusive, POLB inh 7.9µM, POLH inh 22µM, WRN inhibitor 35µM, POLI inh inconclusive, FEN1 inh inconclusive
O=C(N/N=C/c1ccccn1)c1cc(-c2ccc(Br)s2)[nH]n1	POLB inh 10µM
CCOc1ccc(-c2cccc(NS(=O)(=O)c3ccccc3C(F)(F)F)c2)nn1	none (no result: WRN inhibitor)
CCOC(=O)c1c(NS(=O)(=O)Cc2ccccc2)sc2c1CCCC2	none
NC(=O)c1ccc(Oc2ccc3ccc(=O)oc3c2)c([N+](=O)[O-])c1	POLK inh inconclusive, POLB inh inconclusive, POLH inh 28.2µM, POLI inh inconclusive
Cc1cccc2c(N=O)c(O)[nH]c12	POLH inh 35µM
Cc1cccc(NS(=O)(=O)c2cc(C(=O)NCc3ccccn3)ccc2C)c1	none
COc1cc(NC(=S)NCCC(c2ccccc2)c2ccccc2)cc(OC)c1	POLK inh inconclusive, POLH inh inconclusive, WRN inhibitor 40µM, POLI inh 89µM, FEN1 inh 79µM
Cn1cnc(S(=O)(=O)N2CCC(C(=O)Nc3ccc(Cl)c(C(F)(F)F)c3)CC2)c1	none (no result: WRN inhibitor)
Cc1ccc(OCC(=O)c2cc(C)n(Cc3cccs3)c2C)c([N+](=O)[O-])n1	POLB inh inconclusive
Fc1ccc(-n2cc(-c3ccccc3)c3c(NC4CCCCC4)ncnc32)cc1	none (no result: WRN inhibitor)
O=C(Nc1ccc(N2CCOCC2)c(S(=O)(=O)Nc2ccc(Cl)cc2)c1)c1ccc(=O)[nH]n1	POLK inh inconclusive, POLH inh 20µM, POLI inh 10µM (no result: POLB inh)
CCC(C)N1C(=O)/C(=C/c2c(NCCCOC(C)C)nc3c(C)cccn3c2=O)SC1=S (stereo not given)	POLB inh 28µM, POLH inh 22µM, FEN1 inh inconclusive
Cc1ccc(C(=O)c2cn(Cc3ccccc3)c3c(F)cc(F)cc3c2=O)cc1	none (no result: WRN inhibitor)
CCOc1cc(CNc2ccc(O)cc2)cc(Br)c1OCc1ccccc1	POLI inh 40µM (no result: WRN inhibitor)
CCN(CC)c1ccc(C(=O)NCc2ccc3c(c2)CCN3C(=O)c2ccc(F)cc2)cc1	POLH inh 79µM (no result: WRN inhibitor)
O=C(NCCCN1CCOCC1)c1cccc(S(=O)(=O)NCc2ccccc2)c1	none (no result: POLB inh)
O=C(CN1C(=O)CC(c2ccco2)Sc2ccccc21)Nc1ccccc1F (stereo not given)	POLH inh inconclusive, WRN inhibitor inconclusive, POLI inh 45µM
Cc1ccnc(SCC(=O)Nc2sccc2C#N)n1	POLK inh inconclusive, POLB inh 32µM, POLI inh inconclusive
N#C/C(=C\c1c(Oc2ccc(F)cc2)nc2ccccn2c1=O)c1nc2ccccc2s1	POLK inh inconclusive, POLB inh inconclusive, POLI inh 20µM, FEN1 inh inconclusive (no result: WRN inhibitor)
Cn1c(SCC(=O)NCC2CCCO2)nc2scc(-c3ccccc3)c2c1=O (stereo not given)	none (no result: POLB inh)
COC(=O)Cc1[nH]nc2c1C(c1ccc(O)c(OC)c1)C(C#N)=C(N)O2 (stereo not given)	POLH inh 45µM, POLI inh 8.9µM
CCc1ccc(C(=O)c2cnc3ccc(F)cc3c2S(=O)(=O)c2ccccc2)cc1	none (no result: WRN inhibitor)
COc1ccc(S(=O)(=O)Nc2cccc3cccnc23)c([N+](=O)[O-])c1	none (no result: POLB inh, POLH inh, WRN inhibitor)
O=C(Nc1cccc(Cl)c1Cl)c1cc(S(=O)(=O)N2CCCCC2)ccc1F	none (no result: WRN inhibitor)
CC(NC(=O)/C(C#N)=C/c1ccc([N+](=O)[O-])o1)c1ccccc1 (stereo not given)	POLB inh 39.8µM, POLH inh 50.1µM, WRN inhibitor 56.2µM, POLI inh 20µM, FEN1 inh inconclusive
Cc1cccc(N2CCN(C(c3ccccc3)c3nnc(-c4ccccc4Cl)o3)CC2)c1C (stereo not given)	none (no result: WRN inhibitor)
COc1cc(/C=C2/C(=N)N3C(SC)=NSC3=NC2=O)ccc1OC(=O)c1ccco1	POLI inh inconclusive
COc1ccccc1CNc1nccn(-c2ccccc2)c1=O	none (no result: WRN inhibitor)
CC(=O)N1CCC2(CCCN(c3ccc(-c4ccccc4)cc3)C2)CC1	none (no result: POLB inh, POLH inh, WRN inhibitor, POLI inh, FEN1 inh)
CCCc1cc2c(=O)c(-c3nc4ccccc4s3)c(COCC(=O)O)oc2cc1O	POLH inh 79µM, POLI inh inconclusive
O=C1CC(C(=O)Nc2ccc(O)c(C(=O)O)c2)C(c2ccccc2)O1 (stereo not given)	POLH inh 50.1µM, POLI inh inconclusive
CC(C)Nc1nnc(SCc2cc(=O)n3ccsc3n2)s1	POLB inh 31.6µM, POLI inh inconclusive
